Screening data: PubChem, Fisher Drug Discovery Resource Center
mcGAS MS inh = inhibitors of mouse cGAS | 0.18% of 130,000 active | inhibition, % at 12.5 µM | recombinant mouse cGAS, cGAMP by RapidFire MS | AID 1259397 | Q8C6L5;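 active means inhibition of cGAS enzyme activity at or above 60%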;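 further: enzyme stimulated by 45 bp dsDNA with ATP and GTP substrates; cGAMP share of summed cGAMP plus half ATP and half GTP signals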
Target sequence (Q8C6L5 whole entry, looked up): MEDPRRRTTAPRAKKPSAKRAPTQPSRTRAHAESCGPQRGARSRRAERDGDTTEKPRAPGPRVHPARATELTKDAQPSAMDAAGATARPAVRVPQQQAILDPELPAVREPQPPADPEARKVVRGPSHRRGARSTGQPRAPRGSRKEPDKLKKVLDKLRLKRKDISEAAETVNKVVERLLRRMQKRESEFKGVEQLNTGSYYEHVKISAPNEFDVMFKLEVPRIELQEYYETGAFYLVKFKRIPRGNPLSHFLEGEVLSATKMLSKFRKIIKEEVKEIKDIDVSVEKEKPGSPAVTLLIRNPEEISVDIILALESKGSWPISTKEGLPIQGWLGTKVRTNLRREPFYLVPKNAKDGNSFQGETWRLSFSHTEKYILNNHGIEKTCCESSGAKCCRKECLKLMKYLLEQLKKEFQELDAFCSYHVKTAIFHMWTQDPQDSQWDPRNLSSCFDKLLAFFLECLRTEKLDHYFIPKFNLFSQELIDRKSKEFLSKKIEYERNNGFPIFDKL
Starred values were filed as active, the others as inactive; ! = a repeat was not active. This is one part of a sample in which hits are shown more often than they occur.

SMILES	mcGAS MS inh
CC(=O)C(=Nc1ccccc1Cl)NNc1cccc(Cl)c1	-11
CCOCCOC(=O)C1=C(C)N(C)C(=O)NC1c1cccc([N+](=O)[O-])c1 (configuration not stated)	-7
C/C(=C1\C(=O)N(c2nc3ccccc3s2)N=C1C(F)(F)F)N1CCN(c2ccccc2)CC1	66*
Cc1ccccc1CC(C)(C)NC(=O)NCCn1ccnc1	-5
NC(=O)C1CCCN(CCn2cnc(-c3ccccc3)c2-c2ncc[nH]2)C1 (configuration not stated)	-7
CC1Sc2ccccc2N(Cc2ccccc2Cl)C1=O (configuration not stated)	69*
O=C(Nc1ccc(F)cc1)C(=O)Nc1ccccc1[N+](=O)[O-]	-5
COCCNC(=O)c1cc(N2CCCN(C)CC2)ccn1	-16
O=c1c(O)c(-c2ccc(F)cc2)oc2ccc(CBr)cc12	-9
COCc1c(C(=O)NCC(F)(F)F)sc2ccccc12	-6
Cc1nc2ccccc2c(C)c1CC(=O)NCCCn1ccnc1	-7
CCC1NC(=O)c2cc(S(N)(=O)=O)c(Cl)cc2N1 (configuration not stated)	94*
CC(C(=O)Nc1ccc(Cl)cc1)N1CCCC1c1cccs1 (configuration not stated)	-2
CC(=O)CSc1nnc(C2CC(c3ccc(Cl)cc3)=NNC2=O)n1-c1ccccc1 (configuration not stated)	-3
O=C(O)Cc1csc(SCc2ccncc2)n1	2
CCN(CC)CCNC(=O)c1cc(N2CCCCCC2)ccn1	-19
O=c1c(-c2ccccc2)coc2cc(O)cc(O)c12	86*
COc1cccc(-c2nc(C=Nc3cccc(Cl)c3)c(O)o2)c1	-7
CN1CCOc2cc(S(=O)(=O)N3C[C@H](N(C)C)C[C@H]3CO)ccc21	-8
O=C1OC(/C=C/c2cccc(Cl)c2Cl)=NC/1=C/c1ccccc1[N+](=O)[O-]	-14
CN1CCC(CN2CCC(CNC(=O)C3CCCCC3)C2)CC1 (configuration not stated)	-7
O=C(O)CN1C(=O)C(=NN2C(=O)CSC2=S)c2ccccc21	92*
Cn1nnc2c(=O)n(Cc3cccc(Cl)c3)cnc21	-1
Nc1nncn1C(=O)c1ccc(Br)o1	82*
FC(F)(F)c1ccc2c(c1)n(Cc1ccccc1Cl)c1[n+]2CCCCC1	-8
SMILES	mcGAS MS inh
C=CCN=C1NN=C(c2ccc(Cl)cc2)C(C)S1 (configuration not stated)	10
CSC1(CNc2ccc(Br)cn2)CCOCC1	71*
C[n+]1cc2c3c(ccc2c2ccc4cc5c(cc4c21)OCO5)OCO3	85*!
CCn1ncc(C(=O)NCCOc2cccc3ccc(C)nc23)c1C	-9
CCCc1cc(=O)[nH]c2n[nH]c(=S)n12	7
CSCCSc1nnc(Nc2ccc(C(C)C)cc2)s1	-8
O=c1/c(=C/c2cccc([N+](=O)[O-])c2)sc2nc3cc(Br)cnc3n12	28
Cc1ccc2ncn(CC(=O)NC3CCCc4ccccc43)c(=O)c2c1 (configuration not stated)	-14
CCN(CC)C(CNc1ccc(S(=O)(=O)N2CCOCC2)cc1[N+](=O)[O-])CC(C)C (configuration not stated)	0
Cc1nc(CCN)cc(N2CCCC2c2nonc2C)n1 (configuration not stated)	6
O=C1NC(=O)C2C1Sc1[nH]c(=O)sc1C2c1ccco1 (configuration not stated)	89*
N#Cc1ccccc1NC(=O)c1n[nH]c([N+](=O)[O-])c1Br	70*
CC(=O)[C@]1(O)Cc2c(O)c3c(c(O)c2[C@@H](O[C@H]2C[C@H](N)[C@H](O)[C@H](C)O2)C1)C(=O)c1ccccc1C3=O	90*
CCOc1ccc(C(=O)N2CCN(c3ncccn3)CC2)cc1	-1
CCSC1=C(C#N)C(c2ccccc2)C(c2ccccc2)C(=O)N1 (configuration not stated)	-6
N#Cc1cccc(NC(=O)N2CCN(c3ccc(C#N)cc3F)CC2)c1	-1
CC(C)Cc1cc(-c2nn3c(-c4cnccn4)nnc3s2)n[nH]1	88*
CC[n+]1c2ccccc2cc2ccccc21	-1
O=C(Nc1n[nH]c(=S)s1)c1ccco1	27
CN1CCN(N=Cc2cc(Cl)cc(Cl)c2O)CC1	0
COC(CNC(=O)c1cn(C)c2c(=O)n(-c3ccccc3)c(=O)[nH]c12)OC	-32
CS(=O)(=O)N1N=C(C2CC2)CC1c1cc2cc3c(cc2nc1Cl)OCO3 (configuration not stated)	-4
Cc1cc(O)cc(O)c1C(=O)O	46
O=C1NC(=S)SC1=Cc1cc(O)c(O)c(Cl)c1	97*
Cc1ccc(-c2cc(NCCO)ncn2)c2cccnc12	-11
SMILES	mcGAS MS inh
CCCC1C(C#N)C(=N)SC(=N)C1C#N (configuration not stated)	-1
O=C(CCc1ncc(-c2ccc(F)cc2)o1)N1CCN(c2ccccc2)CC1	-2
Cc1nc(CCN)cc(N2CC3C[C@@H]4CC2C[C@H](C3)C4)n1	9
O=c1[nH]ncc(SCc2ccc(Cl)cc2)c1SCc1ccc(Cl)cc1	-2
OCc1cn(-c2ccccc2Cl)nn1	94*
O=C(O)Cc1cn2ccsc2n1	-8
COCCn1c(=NC(=O)c2ccccc2S(C)(=O)=O)sc2cc(F)cc(F)c21	-3
CCOC(=O)c1nn(-c2ccccc2)c(=O)cc1OS(=O)(=O)c1cccs1	1
CS(=O)(=O)c1nnnn1-c1ccccc1Cl	21
O=C1c2ccccc2C(=O)c2c1ccc(O)c2O	85*
O=C(c1cccs1)c1cccs1	-7
O=C(Nc1nc(-c2ccc(Cl)s2)cs1)c1cccs1	-16
CC(=O)Oc1ccccc1CN1C(=O)C(C)(C)ON=C1c1ccc(C(F)(F)F)cc1	-13
Cc1noc(C)c1C(=O)Nc1cccc(OCC2CCCO2)c1 (configuration not stated)	-5
Cn1cnnc1SCc1ccc(OCC(F)(F)F)cc1	-9
Cc1ccsc1CNn1nnnc1N	-9
COc1ccccc1-c1cc(CN(C(=O)Nc2ccc(F)c(F)c2)C2CC2)no1	-7
O=S(=O)(N=Cc1c(O)ccc2ccccc12)c1ccccc1	17
O=C(NC1CCOCC1)c1ccc(S(=O)(=O)C(F)(F)F)cc1	-11
CC(=O)C1(C)N(O)C(C)(C)C(c2ccc(Cl)cc2)=[N+]1[O-] (configuration not stated)	-1
CC(C)n1cc(Cn2cnc(-c3ccccc3)c2-c2ccsc2)cn1	-3
Cc1c(Cc2ccc(Cl)cc2)c(=O)n2c([nH]c3ccccc32)c1C#N	-2
Cc1sc2nc(SC3C=CCCC3)[nH]c(=O)c2c1C (configuration not stated)	-7
Cc1ccc(CN2CCC(CN(C)Cc3cn[nH]c3-c3cccc(F)c3)CC2)o1	-8
CNC(=O)NC(=O)C(Oc1ccc(Cl)cc1Br)c1ccccc1 (configuration not stated)	-14
N#Cc1cnc(Sc2nnc(-c3ccccc3)n2N)nc1N	-2
Cc1nnc2sc(-c3cccc(NC(=S)NC(=O)c4cc5ccccc5o4)c3)nn12	-5
Cc1cc(C(NC(C)(C)C)C(=O)O)cc(C)c1O (configuration not stated)	1
Nc1c(C(=O)N2CCCC3CCCCC32)cnn1-c1cc(F)ccc1F (configuration not stated)	-1
